Measurements reported in PubChem BioAssay (NCATS).
“And” between values parts separate entries of the source, which are not always exact repeats. Equal entries are not always repeated. Results filed as inconclusive are left out. The source made the active and inactive calls. Unless noted, calls follow the shape of the dose curve; as a rule, active = well fitted curve in the direction sought with a large enough effect; inconclusive = small, poorly fitted or top-dose-only effect, or another doubt; inactive = no such curve, though single readings can be large; an effect the other way counts as inactive or inconclusive.

Legend:
[1] = target: Glucocorticoid receptor (Homo sapiens) (UniProt P04150); experiment: GR-GFP Redistribution (AID 450;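 active = compounds whose dose series gives a full or clear partial fitted curve of increased nuclear translocation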; also: potency is read from the fitted curve at half-maximal effect); details: U2OS GR-GFP nuclear translocation, laser cytometry, 2 h
Chain of Glucocorticoid receptor (Homo sapiens) (P04150 whole entry, looked up, the tested form may be a part): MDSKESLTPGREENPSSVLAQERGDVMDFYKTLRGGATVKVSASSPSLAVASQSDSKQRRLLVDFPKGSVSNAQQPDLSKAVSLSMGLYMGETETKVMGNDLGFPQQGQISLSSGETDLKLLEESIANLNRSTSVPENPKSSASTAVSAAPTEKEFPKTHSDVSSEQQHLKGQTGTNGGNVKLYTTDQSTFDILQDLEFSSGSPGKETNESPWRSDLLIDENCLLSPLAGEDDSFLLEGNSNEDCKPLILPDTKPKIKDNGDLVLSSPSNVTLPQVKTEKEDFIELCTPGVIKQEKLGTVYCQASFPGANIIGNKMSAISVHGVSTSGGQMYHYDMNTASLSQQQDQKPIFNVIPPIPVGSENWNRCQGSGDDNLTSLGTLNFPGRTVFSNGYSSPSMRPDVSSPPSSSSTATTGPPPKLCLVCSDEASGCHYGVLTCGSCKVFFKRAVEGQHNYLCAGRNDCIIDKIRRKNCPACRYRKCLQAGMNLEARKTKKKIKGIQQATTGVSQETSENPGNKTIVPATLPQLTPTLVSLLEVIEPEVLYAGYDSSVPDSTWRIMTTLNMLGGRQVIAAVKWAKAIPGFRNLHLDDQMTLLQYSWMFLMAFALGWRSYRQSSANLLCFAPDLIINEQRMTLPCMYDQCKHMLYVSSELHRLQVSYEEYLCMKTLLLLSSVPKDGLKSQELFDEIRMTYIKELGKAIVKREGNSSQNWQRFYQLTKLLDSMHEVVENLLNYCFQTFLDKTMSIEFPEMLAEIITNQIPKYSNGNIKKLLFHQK

[2] = target: Glucocorticoid receptor (Homo sapiens) (UniProt P04150); experiment: GR-EFC Redistribution (AID 451; calls by dose curve; also: potency is read from the fitted curve at half-maximal effect); details: CHO-K1 GR-EFC translocation, beta-gal luminescence, 2 h
Method in brief: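 Translocation of GR-ED fusion to nuclear EA restores b-gal, read by luminescence after 1 h room-temperature detection. Engineered CHO-K1 biosensor cells, 1,000/well, exposed 2 h at 37 C to titrations up to 46 uM final.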

[3] = Cell Viability - N2a (AID 540); details: N2a mouse neuroblastoma cell viability; series mostly up to 92.2 µM;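 also: cells exposed to compound for 40 h at 37 °C; nearly all actives have a fitted effect of over 45% in size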
Method in brief: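 First, 1500 N2a cells per well incubate 5 hr at 37 °C; next, compounds are added and incubated 40 hr at 37 °C; finally CellTiter-Glo is added and luminescence read after 20 min, with AC50 derived by Hill modeling.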

[4] = Cell Viability - NIH 3T3 (AID 541); details: NIH 3T3 cell viability, qHTS; series mostly up to 92.2 µM;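 also: cells exposed to compound for 40 hours; nearly all actives have a fitted effect of over 25% in size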
Method in brief: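 AC50 values reflect concentration-dependent loss of intracellular ATP in NIH 3T3 cells after 40 hr treatment in complete culture medium, quantified by luciferase-based luminescence.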

[5] = Cell Viability - HUV-EC-C (AID 542); details: HUV-EC-C endothelial cell viability, qHTS; series mostly up to 92.2 µM;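 also: cells exposed to compound for 40 hours; nearly all actives have a fitted effect of over 35% in size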
Method in brief: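 Decrease in cellular ATP, quantified by luciferase luminescence, reflects toxicity in normal human vascular endothelial HUV-EC-C cells given compound for 40 hr in complete culture medium. Values are AC50s from concentration-response curves.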

[6] = Cell Viability - Renal Proximal Tubule (AID 545); details: renal proximal tubule cells viability, primary cells of rat origin; series mostly up to 91.7 µM;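 also: cells exposed to compound for 40 hours; nearly all actives have a fitted effect of over 40% in size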
Method in brief: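 Luminescent ATP signal (CellTiter-Glo) served as the viability read-out after 40 hr compound exposure of freshly isolated rat proximal tubule cells at 37 °C. Concentration-dependent ATP loss was fitted with the Hill equation to give AC50.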

[7] = Cell Viability - Mesenchymal (AID 546); details: mesenchymal cells viability, qHTS; series mostly up to 91.7 µM;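 also: cells exposed to compound for 40 hours before reading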
Method in brief: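 AC50 values reflect the drop in intracellular ATP in a human kidney mesenchymal line derived from normal glomeruli. Treatment lasts 40 hr at 37 °C in complete medium, and the signal comes from CellTiter-Glo luminescence.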

[8] = target: 3',5'-cyclic-AMP phosphodiesterase 4B (Homo sapiens) (UniProt Q07343); experiment: qHTS Assay for Inhibitors of PDE-IV (AID 607; active = well fitted activation curve with a large enough effect in the main read-out, with a control signal flat, not every such curve was filed as active); details: HEK293 ACTOne CNG channel cells, membrane potential fluorescence; series mostly up to 22.9 µM
Chain of 3',5'-cyclic-AMP phosphodiesterase 4B (Homo sapiens) (Q07343 whole entry, looked up): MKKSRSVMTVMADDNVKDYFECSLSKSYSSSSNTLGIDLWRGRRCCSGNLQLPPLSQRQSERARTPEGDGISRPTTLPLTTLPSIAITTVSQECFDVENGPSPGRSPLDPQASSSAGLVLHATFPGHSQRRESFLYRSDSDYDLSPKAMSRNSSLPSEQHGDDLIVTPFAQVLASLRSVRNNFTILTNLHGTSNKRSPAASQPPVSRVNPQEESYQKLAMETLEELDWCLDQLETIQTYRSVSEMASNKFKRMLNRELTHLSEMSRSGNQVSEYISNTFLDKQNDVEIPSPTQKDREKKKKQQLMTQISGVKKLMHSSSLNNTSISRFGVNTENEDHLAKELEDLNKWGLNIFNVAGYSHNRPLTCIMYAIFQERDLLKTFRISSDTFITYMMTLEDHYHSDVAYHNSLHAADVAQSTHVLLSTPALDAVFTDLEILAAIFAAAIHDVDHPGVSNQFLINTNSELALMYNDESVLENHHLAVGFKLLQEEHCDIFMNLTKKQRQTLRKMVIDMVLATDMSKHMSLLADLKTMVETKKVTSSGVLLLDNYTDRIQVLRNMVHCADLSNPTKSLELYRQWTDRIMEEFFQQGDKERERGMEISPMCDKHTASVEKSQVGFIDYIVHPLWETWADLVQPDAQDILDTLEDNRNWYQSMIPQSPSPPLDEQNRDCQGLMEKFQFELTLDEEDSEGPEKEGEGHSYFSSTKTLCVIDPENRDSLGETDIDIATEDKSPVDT
Method in brief: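 ACTOne HEK293 cells carry a modified cAMP-gated CNG channel and express endogenous PDE4; plated 1000 cells/well, compounds up to 22.9 uM final. Membrane-potential dye fluorescence (ex 535/em 590) was read; parental cells received 10 uM forskolin + 100 uM RO 20-1724.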

[9] = Cellular Toxicity (caspase-3) HepG2 (AID 654); details: HepG2 caspase-3 activation, luminescence, 0% = DMSO only, 100% = tamoxifen; series mostly up to 92.2 µM;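 also: cells exposed to compound for 16 hours before reading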
Method in brief: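 qHTS, HepG2, 1500 cells/well, complete medium; cpd 16 h 37 °C; Caspase-Glo 3/7, 20 min RT; lum. Norm: DMSO vs 100 uM tamoxifen; AC50 Hill fit.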

[10] = Cellular Toxicity (caspase-3) Jurkat (AID 655); details: Jurkat caspase-3 activation, luminescence, DMSO = 0%, tamoxifen = 100%; series mostly up to 92.2 µM;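 also: cells exposed to compound for 16 h at 37 °C before reading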
Method in brief: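 5000 Jurkat cells/well; compound 16 hr, 37 °C; Caspase-Glo 3/7 added, 20 min RT; luminescence read. Norm: DMSO = 0%, tamoxifen 100 uM = 100%. AC50, Hill model.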

[11] = Cellular Toxicity (caspase-3) HUV-EC-C (AID 656); details: HUV-EC-C cells, caspase-3 activation (apoptosis), vehicle = 0, 100 µM tamoxifen = 100%; series mostly up to 92.2 µM
Method in brief: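 qHTS; HUV-EC-C, 1000 cells/well; 5 hr settle, 16 hr cmpd, 37°C; Caspase-Glo 3/7, 20 min RT; luminescence. Norm: DMSO = 0%, tamoxifen 100 uM = 100%. Hill-fit AC50.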

[12] = Cellular Toxicity (caspase-3) SHSY5Y (AID 657); details: SH-SY5Y caspase-3 activation, DMSO zero, 10 µM staurosporine = 100%; series mostly up to 91.7 µM;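 also: cells exposed to compound for 16 hours at 37 °C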
Method in brief: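 qHTS, SH-SY5Y, 1500 cells/well, 5 h pre-incubation 37 °C; compound 16 h 37 °C; Caspase-Glo 3/7 1 h RT; luminescence. Norm.: DMSO = 0, 10 uM staurosporine = 100%. Hill fit → AC50.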

[13] = Cellular Toxicity (caspase-3) BJ (AID 658); details: BJ fibroblasts, luminescence, normalized: DMSO 0%, staurosporine 100%; series mostly up to 91.7 µM
Method in brief: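 Readout: Caspase-Glo 3/7 luminescence increase in BJ cells after 16 hr treatment at 37 °C. Staurosporine and tamoxifen served as positive controls; AC50 values came from Hill modelling of data normalized to DMSO and 10 uM staurosporine.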

[14] = Cellular Toxicity (caspase-3) MRC-5 (AID 659); details: MRC-5 cells, luminescence, normalized: DMSO 0%, 10 µM staurosporine 100%; series mostly up to 91.7 µM
Method in brief: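 Concentration-dependent caspase 3/7 activation is measured in human normal lung fibroblasts (MRC-5) following 16-hour treatment. AC50 values come from standard Hill-equation modeling of luminescence normalized to DMSO and 10 uM staurosporine.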

[15] = Cellular Toxicity (caspase-3) Mesangial (AID 660); details: mesangial cells, normalized: DMSO 0%, 100 µM tamoxifen 100%; series mostly up to 91.7 µM;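 also: combined caspase 3 and 7 activity read by Caspase-Glo luminescence; cells exposed to compound for 16 h before the caspase read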
Method in brief: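 Concentration-response qHTS: compound-induced rise in caspase 3/7 luminescence in human mesangial cells after 16 h, normalized to DMSO and 100 uM tamoxifen controls.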

[16] = Cellular Toxicity (caspase-3) SK-N-SH (AID 661); details: SK-N-SH caspase-3 activation, qHTS, DMSO as zero, staurosporine as full; series mostly up to 91.7 µM
Method in brief: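 Caspase 3/7 activation is measured as a luminescence increase from aminoluciferin released by substrate cleavage in SK-N-SH cells after 16 hr compound treatment; values are AC50 from concentration-response curves.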

[17] = Cellular Toxicity (caspase-3) H-4-II-E (AID 663); details: H-4-II-E rat hepatoma, scaled: DMSO 0%, 100 µM tamoxifen 100%; series mostly up to 92.2 µM;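 also: cells exposed to compound for 16 hr before readout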
Method in brief: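 Apoptosis induction is scored as increased luminescence from caspase 3/7 substrate cleavage in rat hepatoma H-4-II-E cells exposed to compound for 16 hr. Activity is scaled between DMSO and 100 uM tamoxifen.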

[18] = Cellular Toxicity (caspase-3) Hek293 (AID 664); details: HEK293 caspase-3 activation, DMSO = 0%, 100 µM tamoxifen = 100%; series mostly up to 92.2 µM;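 also: cells exposed to compound for 16 h at 37 °C before readout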
Method in brief: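 Activation of caspase-3/7 is measured as increased luminescence from cleaved peptide-aminoluciferin substrate in HEK293 cells treated 16 hours at 37 °C. AC50 values come from Hill-equation fits of concentration-response data.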

[19] = Cell Viability - SH-SY5Y (AID 544); details: SH-SY5Y neuroblastoma cell viability; series mostly up to 92.2 µM;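 also: cells exposed to compound for 40 hours; nearly all actives have a fitted effect of over 55% in size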
Method in brief: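 Cytotoxicity is scored as a concentration-dependent fall in intracellular ATP in human SH-SY5Y cells treated 40 hr in complete culture medium. Potency is expressed as AC50 from a Hill equation fit.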

Measured: Potency

NC(N)=NC(=O)c1nc(Cl)c(N)nc1N
inactive: [1] > 46 µM and > 20.6 µM | [2] > 46 µM and > 20.6 µM | [3] | [4] | [5] | [6] | [7] | [8] | [9] | [10] | [11] | [12] | [13] | [14] | [15] | [16] | [17] | [18]

NNCCc1ccccc1
inactive: [1] > 46 µM and > 20.6 µM | [2] > 46 µM and > 20.6 µM | [8]

NC(=O)c1ccc(-c2nc(-c3ccc4c(c3)OCO4)c(-c3ccccn3)[nH]2)cc1
inactive: [1] > 46 µM | [2] > 46 µM

Cc1cn[nH]c1
inactive: [1] > 46 µM | [2] > 46 µM | [8]

Cc1ccc2c(c1)C(=O)[C@@]1(O)CCN(c3ccccc3)C1=N2
inactive: [1] > 46 µM | [2] > 46 µM | [8]

N[C@@H]1CONC1=O
inactive: [1] > 46 µM and > 20.6 µM | [2] > 46 µM and > 20.6 µM | [8]

CCCC(CCC)C(=O)O
inactive: [1] > 46 µM | [2] > 46 µM | [3] | [4] | [5] | [19] | [6] | [7] | [8] | [9] | [10] | [11] | [12] | [13] | [14] | [15] | [16] | [18]

N#Cc1ccc(C(c2ccc(C#N)cc2)n2cncn2)cc1
inactive: [1] > 20.6 µM | [2] > 20.6 µM | [8]
